Experimental data from PubChem BioAssay AID686979 (National Center for Advancing Translational Sciences (NCATS), 2013).
Screen size: about 420,000 compounds; about 50,000 (12%) were called active. Not shown: some 26% with an inconclusive outcome. Calls follow the shape of the dose curve; as a rule, active = well fitted inhibition curve with a large enough effect; inconclusive = small, poorly fitted or top-dose-only effect; inactive = flat fitted curve, though single readings scatter. Shown is part of a subset that was picked to be rich in actives. Where a call stands in place of a potency, no number is given.

Assay: qHTS for Inhibitors of human tyrosyl-DNA phosphodiesterase 1 (TDP1): qHTS in cells in presence of CPT; also: nearly all actives have a fitted effect of over 55% in size
Conditions: chicken DT40 Tdp1-/-;hTDP1 cells + 20 nM CPT, ATP luminescence, 48 h; series mostly up to 46.2 µM
Summary of the method: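 Chicken DT40 Tdp1-/- cells stably complemented with human TDP1 were seeded at 400 cells/well in medium containing 20 nM camptothecin, exposed to pin-transferred compounds, and grown at 37 °C for at least 48 hr. Viability was read as ATP luminescence.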
Potency is read from the fitted curve at half-maximal effect.

Row | SMILES | activity change, negative = growth inhibition | Potency
1 | COc1ccc(-c2nnc(SC(=O)N3c4ccccc4Sc4ccccc43)o2)cc1 | – | 8.2 µM (active)
2 | CCc1ccc(S(=O)(=O)Nc2ccc(C)c(NS(C)(=O)=O)c2)cc1 | – | inactive
3 | CCNC(=O)c1ccc(OCC(=O)Nc2ccc(F)cc2)c(OC)c1 | – | inactive
4 | CCc1ccccc1NC(=O)CCOc1ccccc1 | – | inactive
5 | COc1cc2ccccc2cc1C(=O)Nc1ccncc1 | – | inactive
6 | O=C(/C=C/c1ccc(Cl)cc1)N1CCN(c2ccccc2[N+](=O)[O-])CC1 | – | inactive
7 | O=S(=O)(NCc1ccccc1)c1ccc(S(=O)(=O)N2CCCC2)cc1 | – | inactive
8 | CCOC(=O)C1CCCN(C(=O)Cn2ncc3c(C)n(Cc4ccc(F)cc4)c(C)c3c2=O)C1 (stereo unspecified) | – | 14.6 µM (active)
9 | COn1c(-c2ccc(Cl)cc2Cl)nc2ncccc21 | – | inactive
10 | CCCC(O)(c1ccccc1)C(c1ccccc1)c1ccccn1 (stereo unspecified) | – | inactive
11 | CC1CCCCN1Cc1c(O)ccc2c(=O)c(-c3cccc(Cl)c3)c(C(F)(F)F)oc12 (stereo unspecified) | – | inactive
12 | O=C(OC1CC2CC1[C@H]1CCCCN1C2=O)N1CCOCC1 (stereo partly specified) | – | inactive
13 | C=CCc1cc(S(=O)(=O)c2ccc(O)c(CC=C)c2)ccc1O | – | inactive
14 | CN(C)c1ccc(/C=N\S(=O)(=O)c2ccccc2)cc1 | – | inactive
15 | COc1cccc(CNC(=O)CN(C)S(=O)(=O)c2ccc3c(c2)c(=O)n(C)c(=O)n3C)c1 | – | inactive
16 | CCc1ccc(-n2c(SCc3cc(=O)n4cc(Br)ccc4n3)nc3[nH]ncc3c2=O)cc1 | – | 23.1 µM (active)
17 | Cc1cc(=O)oc2c1ccc1ccccc12 | – | inactive
18 | CCOc1cc(NC(=S)NCc2ccco2)c(OCC)cc1NC(=O)c1ccco1 | – | inactive
19 | O=C(OCCN1C(=O)c2ccccc2C1=O)[C@@H]1CC(O)CN1S(=O)(=O)c1ccccc1[N+](=O)[O-] (stereo partly specified) | – | inactive
20 | COc1cccc(C(=O)NCCSc2ccc(Br)cc2)c1 | – | inactive
21 | O=C(c1ccncc1)c1ccc([N+](=O)[O-])cc1 | – | inactive
22 | Cc1cccc(CCNC(=O)Cn2ncc3c([nH]c4ccc(C)cc43)c2=O)c1 | – | inactive
23 | CC(=O)Nc1ccc(N2CCOCC2)c(C(=O)Nc2cccc(C)c2)c1 | – | 13 µM (active)
24 | O=C(O)CC1S/C(=N\N=C/c2ccccc2O)N(c2ccc(O)cc2)C1=O (stereo unspecified) | – | inactive
25 | O=C(NCc1ccccn1)c1c(O)c2c([nH]c1=O)CCCC2 | – | inactive
26 | CCOC(=O)C1=CCC2C(=O)N(Cc3ccccc3)C(=O)C12 (stereo unspecified) | – | inactive

Row | SMILES | activity change, negative = growth inhibition | Potency
27 | COC(=O)C(C)n1cnc2c(nnn2-c2ccc(F)cc2)c1=O (stereo unspecified) | – | inactive
28 | COCCNC(=O)c1ccc(S(=O)(=O)c2ccc(Cl)cc2)c(NC(C)=O)c1 | – | inactive
29 | CCCS(=O)(=O)NC(=O)C1(C)CCCN(C(=O)c2cc(C)on2)C1 (stereo unspecified) | – | inactive
30 | CCOC(=O)[C@]12CCC=C1N(Cc1ccco1)C(=O)[C@H](CC(=O)N1CCSCC1)C2 | – | inactive
31 | COc1cc(/C=N/Nc2nn3cnnc3c3ccccc23)cc(OC)c1OC | – | 10.3 µM (active)
32 | COc1ccc(N2CC(C(=O)NCCN3C(=O)S/C(=C\c4cccnc4)C3=O)CC2=O)c(OC)c1 (stereo unspecified) | – | inactive
33 | CN1C(=O)/C(=C/C=C2\SCCN2C)OC1=S | – | inactive
34 | COc1ccc(/C=N/NC(=O)c2ccc(Cl)cc2)cc1COC(C)=O | – | inactive
35 | Cc1ccc(CNC(=O)C2CCN(S(=O)(=O)c3ccc4nc5c(c(C(=O)O)c4c3)CC(C)CC5)CC2)cc1 (stereo unspecified) | – | inactive
36 | O=C(O)C(=Cc1ccccc1[N+](=O)[O-])c1ccccc1 | – | inactive
37 | CC1=C(C(=O)N2CCOCC2)CC(CC(=O)NCc2cccs2)C(=O)N1CCCN1CCCC1=O (stereo unspecified) | – | inactive
38 | COC(=O)c1ccc(NC(=O)c2cc(S(=O)(=O)N3CCC(C)CC3)cn2C)cc1 | – | inactive
39 | CN1CCn2cnc(C(=O)NCC(=O)OC(C)(C)C)c2C1=O | – | inactive
40 | CC(=O)C1C(c2ccc(Cl)cc2)NC(=O)NC1(O)C(F)(F)F (stereo unspecified) | – | inactive
41 | CC1CCCN(S(=O)(=O)c2ccc3[nH]c(=O)cc(C(=O)NCCc4ccc(Cl)cc4)c3c2)C1 (stereo unspecified) | – | inactive
42 | CN(C)CCCNC(=S)NCc1ccc(Cl)cc1 | – | inactive
43 | O=C(CC[C@H]1O[C@@H](n2ccc(=O)[nH]c2=O)[C@H](O)[C@@H]1O)N[C@H](Cc1ccccc1)C(=O)NCc1ccco1 | – | inactive
44 | Cc1cc(C)n(-c2ccc(C(=O)O)cc2[N+](=O)[O-])n1 | – | inactive
45 | COc1ccc(CNC(=O)C[C@H]2C[C@H](C(=O)N3CCOCC3)[C@@]3(CCC4CCCC4)c4[nH]c5ccc(Cl)cc5c4CCN3C2=O)cc1OC | – | 16.4 µM (active)
46 | COc1ccccc1CN1CCC(CNC(=O)c2cnn(-c3ccccc3Cl)c2C2CCN(C(=O)OC(C)(C)C)CC2)CC1 | – | 8.2 µM (active)
47 | CCN(Cc1ccccc1)C(=O)CCS(=O)(=O)c1ccc2c(c1)oc(=O)n2C | – | inactive
48 | Cc1ccc(CN(C)C[C@@H]2OCc3cnnn3CCCC(=O)N([C@@H](C)CO)C[C@H]2C)cc1 | – | inactive
49 | C=CCn1c(SCc2c(C)noc2C)nc2sc3c(c2c1=O)CCC(C)C3 (stereo unspecified) | – | 14.6 µM (active)
50 | CCC(CO)Oc1cc(NC(=O)c2ccc(Cl)cc2)c2ncn(C(C)C)c2c1 (stereo unspecified) | – | inactive
51 | CC(C)N(C(=O)CSc1nnc(NC2CC2)s1)c1ccccc1 | – | inactive
52 | CC(C)CCC(=O)Nc1cc(S(=O)(=O)N2CCOCC2)ccc1N1CCCC1 | – | inactive

Row | SMILES | activity change, negative = growth inhibition | Potency
53 | CCNC(=S)N1CCN(S(=O)(=O)c2ccc(Cl)s2)CC1 | – | inactive
54 | COc1ccccc1CCC(=O)NNC(=O)c1ccncc1 | – | inactive
55 | Cn1c(=O)n(Cc2ccco2)c(=N)c2c3c(sc21)CCCC3 | – | inactive
56 | COC(=O)c1ccc(C(=O)NC2CC(C)(C)Cc3c2cnn3-c2ccc(F)cc2)nc1 (stereo unspecified) | – | 1.84 µM (active)
57 | Cc1cc(Br)cn2c(Cc3ccccc3C(F)(F)F)c(C3CCCCC3)nc12 | – | inactive
58 | COC(=O)C1=C(N)Oc2c(oc(CO)cc2=O)C1c1c(F)cccc1Cl (stereo unspecified) | – | inactive
59 | Cc1c(CNC2CCCCC2)c(C(=O)O)c(C)n1Cc1cccc(Cl)c1 | – | inactive
60 | CCOC(=O)c1c(C)[nH]c(C(=O)OCC(=O)N2CCCC2=O)c1C | – | inactive
61 | COc1ccccc1-c1ccnc(-n2ncc(C(=O)NCCCN3CCOCC3)c2C)n1 | 7.6% [at 9.04 µM] (inactive) | –
62 | COCc1c(C(=O)NC2CCCCC2)cnn1-c1nccc(-c2ccccc2OC)n1 | 5.12% [at 9.04 µM] (inactive) | –
63 | COC(=O)c1ccc(C)c(NC(=O)Cn2c(C)csc2=O)c1 | – | inactive
64 | Cc1cccc(N2O[C@H]3C=CC2CCCC3)n1 | – | inactive
65 | CCN(CC)C(CNC(=O)CSc1nnnn1-c1cccc(F)c1)c1ccco1 (stereo unspecified) | – | inactive
66 | COc1ccc(N2CCN(CCNC(=O)Nc3cc(Cl)ccc3Cl)CC2)cc1 | – | inactive
67 | CCCN(CCC)S(=O)(=O)c1ccc(C(=O)Nc2sc3c(c2C(=O)OC)CCN(CC)C3)cc1 | – | 16.4 µM (active)
68 | COc1ccc(CCC(=O)N2CCN(S(=O)(=O)c3ccc(OC)cc3)CC2)cc1 | – | inactive
69 | CCN(Cc1ccccc1)C(=O)c1cn(-c2cccc(OC)c2)c(=O)c2ccccc12 | – | 18.4 µM (active)
70 | Cc1ccccc1OC/C(O)=C(\C#N)c1nc2ccccc2[nH]1 | – | inactive
71 | CCCc1ccc(C(=O)[C@@H]2[C@@H](C(C)=O)N3c4ccc(F)cc4C=C[C@@H]3[C@@]23C(=O)Nc2ccccc23)cc1 | – | 23.1 µM (active)
72 | COc1ccc(OCCCCN2CCC(C)CC2)cc1 | – | inactive
73 | Cc1cccc(S(=O)(=O)N(C)C[C@@H]2OCc3cnnn3CCCC(=O)N([C@H](C)CO)C[C@@H]2C)c1 | – | inactive
74 | CC(=O)c1sc(N)nc1C | – | inactive
75 | Clc1ccc(-c2csc(-c3ccncc3)n2)cc1 | – | inactive
76 | N#Cc1c(-c2ccccc2)nc(SCc2cccc(C(F)(F)F)c2)[nH]c1=O | – | inactive
77 | COc1ccc(NS(=O)(=O)c2ccc(Oc3c(C#N)cccc3C#N)cc2)cc1 | – | 10.3 µM (active)
78 | CC1(C)C2CC=C(/C=N/NC(=O)C3CC3)C1C2 (stereo unspecified) | – | inactive

Row | SMILES | activity change, negative = growth inhibition | Potency
79 | CC(C)(C)c1ccc(SCCc2ccncc2)cc1 | – | 18.4 µM (active)
80 | O=C(C1=C[C@H](c2ccc(C(F)(F)F)cc2)C[C@H](OCc2ccc(CO)cc2)O1)N1CCN(Cc2ccccc2)CC1 | – | 23.1 µM (active)
81 | CC1CN(C(=S)Nc2ccc(S(N)(=O)=O)cc2)CC(C)O1 (stereo unspecified) | – | inactive
82 | O=C(CCCn1c(SCC(=O)c2ccccc2)nc2ccccc2c1=O)NCC1CCCO1 (stereo unspecified) | – | 16.4 µM (active)
83 | N#Cc1cccc(NC(=O)CN2CCCCCC2)c1 | – | inactive
84 | Cn1c(Cc2cccc3ccccc23)nnc1SCC(=O)N1CCN(c2cccc(Cl)c2)CC1 | – | 23.1 µM (active)
85 | Cc1ccccc1NC(=O)CCOc1ccccc1 | – | inactive
86 | Cc1nn(Cc2ccccc2)c(C)c1C(=O)N1CCN(CC(=O)Nc2ccccc2Cl)CC1 | – | 16.4 µM (active)
87 | FC(F)(F)c1ccc2nnc(-c3c(Cl)cccc3Cl)n2c1 | – | inactive
88 | CC(C)[C@H](CO)Nc1nc(Nc2cc(N)cc(Cl)c2)c2ncn(C(C)C)c2n1 | – | 4.73 µM (active)
89 | CC(C)CCNC(=O)Cn1c(=O)oc2cc(S(=O)(=O)N3CC(C)CC(C)C3)ccc21 (stereo unspecified) | – | 23.1 µM (active)
90 | COc1ccc2c(CC(=O)N3CCc4cc(OC)c(OC)cc4C3)coc2c1 | – | inactive
91 | C[n+]1cccc(C(=O)O)c1 | – | inactive
92 | COc1ccc(NC(=O)COC(=O)Cn2c(C)nc3ccccc32)cc1OC | – | inactive
93 | COCCn1c(=O)c(-c2ccc(OC)cc2)nc2cnc(Oc3cccc(Cl)c3)nc21 | – | inactive
94 | O=C(COC(=O)c1cccc(Cl)c1)NC1CCCCCCC1 | – | inactive
95 | COc1ccc(-c2cnc(SCCNC(=O)c3ccc4c(c3)OCO4)[nH]2)cc1 | – | inactive
96 | COc1cc(CC(=O)Nc2nc(-c3ccc(F)c(F)c3)cs2)cc(OC)c1OC | – | 7.31 µM (active)
97 | O=C(Cc1ccc([N+](=O)[O-])cc1)Nc1ccc(C(=O)N2CCOCC2)cc1 | – | inactive
98 | Cc1cc(NC(=O)CCC(=O)N(CC(=O)NC2CCCC2)c2ccc(F)cc2)no1 | – | inactive
99 | NC(=O)COC(=O)c1sc2cc(F)ccc2c1Cl | – | inactive
100 | CC1(C)NC(=O)N(CC(=O)Nc2ccc(-c3ccccc3)cc2)C1=O | – | inactive
101 | O=C(Nc1ccncc1)c1cc(-c2ccccn2)nc2ccc(Br)cc12 | – | inactive
